In PubChem BioAssay (EPA / NIEHS):
Values joined by “and” are separate entries in the source; they are usually repeats but may differ in a detail not shown here. Equal entries are not always repeated. Where a structure was tested more than once in an assay, its records may differ in their call. Active and inactive are the calls of the source. The calls were made as follows: active = hit-call score of the fitted dose curve at least 0.9, where 1 is the maximum; inactive = score below 0.9.

Columns and labels:
[1] = CEETOX_H295R_OHPREG: CeeTox H295R High-throughput Steroidogenesis Assay for OH-Pregnenolone (OHPREG) (AID 2283434); conditions: actives raise or lower the signal
Method in brief: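 Human adrenal H295R cells were prestimulated 48 h with 10 uM forskolin, then exposed 48 h to chemical in 0.1% DMSO. Medium 17alpha-hydroxypregnenolone was quantified by HPLC-MS/MS after MTBE extraction; bidirectional fitting versus DMSO baseline.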

[2] = CEETOX_H295R_ESTRADIOL: CeeTox H295R High-throughput Steroidogenesis Assay for Estradiol (AID 2283440); conditions: actives raise or lower the signal;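 also: estradiol secreted into medium quantified by LC-MS/MS after dansyl derivatisation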
Method in brief: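 H295R adrenocortical cells were prestimulated with 10 uM forskolin for 48 h, then exposed to test chemical in 0.1% DMSO for 48 h. Medium estradiol was extracted with MTBE, dansyl-derivatized and quantified by HPLC-MS/MS; bidirectional fit versus DMSO.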

[3] = CEETOX_H295R_ESTRONE: CeeTox H295R High-throughput Steroidogenesis Assay for Estrone (AID 2283441); conditions: actives raise or lower the signal;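 also: estrone secreted into medium measured by LC-MS/MS after dansyl derivatization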
Method in brief: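 H295R cells; 48 h forskolin (10 uM) prestimulation; 48 h compound exposure, 0.1% DMSO final. Medium estrone: MTBE extraction, dansyl derivatization, HPLC-MS/MS. Bidirectional fit vs DMSO.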

[4] = CEETOX_H295R_PROG: CeeTox H295R High-throughput Steroidogenesis Assay for Progesterone (PROG) (AID 2283442); conditions: actives raise or lower the signal;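 as to AC50: human H295R adrenal cells primed with 10 µM forskolin before dosing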
Method in brief: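 H295R human adrenal cells were prestimulated with 10 uM forskolin for 48 h, then exposed to test chemical (0.1% DMSO final) for 48 h. Medium progesterone was MTBE-extracted and quantified by HPLC-MS/MS, with bidirectional fitting against DMSO.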

[5] = read-out: Tumor necrosis factor receptor superfamily member 6 (Homo sapiens) (UniProt P25445); test: LTEA_HepaRG_FAS: Life Technologies and Expression Analysis (LTEA) Assay for Fas cell surface death receptor (FAS) using HepaRG (AID 2283447); conditions: mRNA level, 48 h; actives raise or lower the signal
Method in brief: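 Differentiated human HepaRG cells, pre-cultured 48 h, were exposed in duplicate for 48 h to 8-point half-log concentrations (top 100 uM, 0.5% DMSO) in serum-free induction medium; FAS mRNA measured by qRT-PCR, normalized to ACTB/GAPDH/POLR2A, bidirectional fit versus DMSO.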

[6] = read-out: Fatty acid synthase (Homo sapiens) (UniProt P49327); test: LTEA_HepaRG_FASN: Life Technologies and Expression Analysis (LTEA) Assay for Fatty Acid Synthase (FASN) using HepaRG (AID 2283448); conditions: mRNA level, 48 h; actives raise or lower the signal
Method in brief: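 Differentiated human HepaRG cells were exposed for 48 h in serum-free induction medium to eight half-log concentrations up to 100 uM in 0.5% DMSO, in duplicate. FASN mRNA was quantified by TaqMan qRT-PCR, normalized to ACTB/GAPDH/POLR2A, and fitted bidirectionally against DMSO.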

[7] = read-out: Cyclin D2 (CCND2), CCND2 (gene 894); test: LTEA_HepaRG_CCND2: Life Technologies and Expression Analysis (LTEA) Assay for Cyclin D2 (CCND2) using HepaRG (AID 2283449); conditions: mRNA level, 48 h; actives raise or lower the signal;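 also: CCND2 transcript measured by TaqMan qRT-PCR and normalised to three housekeeping genes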
Method in brief: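 Differentiated human HepaRG cells were exposed for 48 h in serum-free induction medium to eight half-log concentrations topping at 100 uM (0.5% DMSO vehicle). CCND2 mRNA was quantified by TaqMan qRT-PCR, normalised to ACTB, GAPDH and POLR2A, and fitted bidirectionally against DMSO.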

[8] = read-out: Cyclin Dependent Kinase Inhibitor 1A (CDKN1A), CDKN1A (gene 1026); test: LTEA_HepaRG_CDKN1A: Life Technologies and Expression Analysis (LTEA) Assay for Cyclin Dependent Kinase Inhibitor 1A (CDKN1A) using HepaRG (AID 2283450); conditions: mRNA level, 48 h; actives raise or lower the signal
Method in brief: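 Differentiated human HepaRG cells, pre-cultured 48 h, were exposed in duplicate for 48 h in serum-free induction medium to eight half-log concentrations up to 100 uM (0.5% DMSO). CDKN1A mRNA was measured by qRT-PCR, normalized to ACTB/GAPDH/POLR2A, bidirectionally fitted versus DMSO.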

[9] = read-out: Cyclin D1 (CCND1), CCND1 (gene 595); test: LTEA_HepaRG_CCND1: Life Technologies and Expression Analysis (LTEA) Assay for Cyclin D1 (CCND1) using HepaRG (AID 2283451); conditions: mRNA level, 48 h; actives raise or lower the signal;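 as to AC50: TaqMan qRT-PCR transcript level normalised to ACTB GAPDH and POLR2A housekeeping genes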
Method in brief: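 Differentiated human HepaRG cells in serum-free induction medium were exposed 48 h to eight half-log concentrations up to 100 uM in 0.5% DMSO; mRNA quantified by TaqMan qRT-PCR, normalized to ACTB, GAPDH, POLR2A, fitted bidirectionally versus DMSO.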

[10] = read-out: flavin-containing dimethylaniline monooxygenases 3 (FMO3), FMO3 (gene 2328); test: LTEA_HepaRG_FMO3: Life Technologies and Expression Analysis (LTEA) Assay for flavin-containing dimethylaniline monooxygenases 3 (FMO3) using HepaRG (AID 2283453); conditions: mRNA level, 48 h; actives raise or lower the signal;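 as to AC50: FMO3 transcript by TaqMan qRT-PCR normalized to ACTB GAPDH and POLR2A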
Method in brief: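 HepaRG, 48 h exposure, 8-pt half-log series from 100 uM, 0.5% DMSO vehicle, duplicates; FMO3 transcript by Fluidigm TaqMan qRT-PCR, housekeeping-normalized; gain/loss fit vs DMSO.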

[11] = read-out: Cytochrome P450 (CYP1A1), CYP1A1 (gene 1543); test: LTEA_HepaRG_CYP1A1: Life Technologies and Expression Analysis (LTEA) Assay for Cytochrome P450 (CYP1A1) using HepaRG (AID 2283454); conditions: mRNA level, 48 h; actives raise or lower the signal
Method in brief: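 Differentiated HepaRG cells in serum-free induction medium were exposed in duplicate for 48 h to eight half-log concentrations up to 100 uM in 0.5% DMSO. CYP1A1 mRNA was quantified by TaqMan qRT-PCR, normalized to ACTB, GAPDH and POLR2A.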

[12] = read-out: CFLAR gene, CFLAR (gene 8837); test: LTEA_HepaRG_CFLAR: Life Technologies and Expression Analysis (LTEA) Assay for CFLAR gene using HepaRG (AID 2283455); conditions: mRNA level, 48 h; actives raise or lower the signal
Method in brief: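 HepaRG cells were plated for 48 h, switched to serum-free induction medium, then exposed in duplicate for 48 h to 8 concentrations (top 100 uM, half-log steps, 0.5% DMSO). CFLAR mRNA was measured by qRT-PCR, normalized to ACTB, GAPDH and POLR2A.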

[13] = read-out: growth arrest and DNA damage 45 (GADD45A), GADD45A (gene 1647); test: LTEA_HepaRG_GADD45A: Life Technologies and Expression Analysis (LTEA) Assay for growth arrest and DNA damage 45 (GADD45A) using HepaRG (AID 2283458); conditions: mRNA level, 48 h; actives raise or lower the signal
Method in brief: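 Differentiated HepaRG cells were exposed in duplicate for 48 h in serum-free induction medium to 8-point half-log concentrations up to 100 uM in 0.5% DMSO. GADD45A mRNA was measured by TaqMan qRT-PCR, normalized to ACTB, GAPDH and POLR2A, with bidirectional fitting versus DMSO.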

[14] = read-out: Forkhead box O3 (FOXO3), FOXO3 (gene 2309); test: LTEA_HepaRG_FOXO3: Life Technologies and Expression Analysis (LTEA) Assay for Forkhead box O3 (FOXO3) using HepaRG (AID 2283459); conditions: mRNA level, 48 h; actives raise or lower the signal
Method in brief: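 Differentiated human HepaRG cells in serum-free induction medium were exposed in duplicate for 48 h to eight half-log concentrations up to 100 uM in 0.5% DMSO. FOXO3 mRNA was quantified by qRT-PCR, normalized to ACTB, GAPDH and POLR2A, with bidirectional fitting versus DMSO.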

[15] = read-out: catalase (CAT), CAT (gene 847); test: LTEA_HepaRG_CAT: Life Technologies and Expression Analysis (LTEA) Assay for catalase (CAT) using HepaRG (AID 2283452); conditions: mRNA level, 48 h; actives raise or lower the signal;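 as to AC50: TaqMan qRT-PCR signal normalized to ACTB GAPDH and POLR2A housekeeping genes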
Method in brief: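 Differentiated HepaRG cells in serum-free induction medium were dosed 48 h in duplicate, eight half-log concentrations from 100 uM in 0.5% DMSO. Transcript measured by TaqMan qRT-PCR, normalised to ACTB/GAPDH/POLR2A, fitted bidirectionally against DMSO.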

[16] = read-out: Forkhead box O1 (FOXO1), FOXO1 (gene 2308); test: LTEA_HepaRG_FOXO1: Life Technologies and Expression Analysis (LTEA) Assay for Forkhead box O1 (FOXO1) using HepaRG (AID 2283456); conditions: mRNA level, 48 h; actives raise or lower the signal
Method in brief: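 Differentiated human HepaRG cells in serum-free induction medium were exposed in duplicate for 48 h to eight half-log concentrations (top 100 uM, 0.5% DMSO). FOXO1 mRNA was measured by TaqMan qRT-PCR, normalised to ACTB, GAPDH and POLR2A, and fitted bidirectionally against DMSO.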

[17] = CEETOX_H295R_CORTIC: CeeTox H295R High-throughput Steroidogenesis Assay for Corticosterone (CORTIC) (AID 2283437); conditions: actives raise or lower the signal;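 also: corticosterone secreted into medium quantified by mass spectrometry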
Method in brief: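 H295R cells were prestimulated 48 h with 10 uM forskolin, then exposed 48 h to test chemical in 0.1% DMSO. Medium corticosterone was MTBE-extracted and quantified by HPLC-MS/MS; bidirectional fit versus DMSO baseline.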

[18] = CEETOX_H295R_DOC: CeeTox H295R High-throughput Steroidogenesis Assay for DOC (AID 2283439); conditions: actives raise or lower the signal
Method in brief: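 H295R adrenal cells prestimulated 48 h with 10 uM forskolin, then exposed 48 h to test chemical (0.1% DMSO final). Medium 11-deoxycorticosterone extracted with MTBE, quantified by HPLC-MS/MS; bidirectional fit versus DMSO baseline; MTT viability in same wells.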

Measured: AC50

Fatty acid synthase (Homo sapiens), sequence (P49327 whole entry, looked up): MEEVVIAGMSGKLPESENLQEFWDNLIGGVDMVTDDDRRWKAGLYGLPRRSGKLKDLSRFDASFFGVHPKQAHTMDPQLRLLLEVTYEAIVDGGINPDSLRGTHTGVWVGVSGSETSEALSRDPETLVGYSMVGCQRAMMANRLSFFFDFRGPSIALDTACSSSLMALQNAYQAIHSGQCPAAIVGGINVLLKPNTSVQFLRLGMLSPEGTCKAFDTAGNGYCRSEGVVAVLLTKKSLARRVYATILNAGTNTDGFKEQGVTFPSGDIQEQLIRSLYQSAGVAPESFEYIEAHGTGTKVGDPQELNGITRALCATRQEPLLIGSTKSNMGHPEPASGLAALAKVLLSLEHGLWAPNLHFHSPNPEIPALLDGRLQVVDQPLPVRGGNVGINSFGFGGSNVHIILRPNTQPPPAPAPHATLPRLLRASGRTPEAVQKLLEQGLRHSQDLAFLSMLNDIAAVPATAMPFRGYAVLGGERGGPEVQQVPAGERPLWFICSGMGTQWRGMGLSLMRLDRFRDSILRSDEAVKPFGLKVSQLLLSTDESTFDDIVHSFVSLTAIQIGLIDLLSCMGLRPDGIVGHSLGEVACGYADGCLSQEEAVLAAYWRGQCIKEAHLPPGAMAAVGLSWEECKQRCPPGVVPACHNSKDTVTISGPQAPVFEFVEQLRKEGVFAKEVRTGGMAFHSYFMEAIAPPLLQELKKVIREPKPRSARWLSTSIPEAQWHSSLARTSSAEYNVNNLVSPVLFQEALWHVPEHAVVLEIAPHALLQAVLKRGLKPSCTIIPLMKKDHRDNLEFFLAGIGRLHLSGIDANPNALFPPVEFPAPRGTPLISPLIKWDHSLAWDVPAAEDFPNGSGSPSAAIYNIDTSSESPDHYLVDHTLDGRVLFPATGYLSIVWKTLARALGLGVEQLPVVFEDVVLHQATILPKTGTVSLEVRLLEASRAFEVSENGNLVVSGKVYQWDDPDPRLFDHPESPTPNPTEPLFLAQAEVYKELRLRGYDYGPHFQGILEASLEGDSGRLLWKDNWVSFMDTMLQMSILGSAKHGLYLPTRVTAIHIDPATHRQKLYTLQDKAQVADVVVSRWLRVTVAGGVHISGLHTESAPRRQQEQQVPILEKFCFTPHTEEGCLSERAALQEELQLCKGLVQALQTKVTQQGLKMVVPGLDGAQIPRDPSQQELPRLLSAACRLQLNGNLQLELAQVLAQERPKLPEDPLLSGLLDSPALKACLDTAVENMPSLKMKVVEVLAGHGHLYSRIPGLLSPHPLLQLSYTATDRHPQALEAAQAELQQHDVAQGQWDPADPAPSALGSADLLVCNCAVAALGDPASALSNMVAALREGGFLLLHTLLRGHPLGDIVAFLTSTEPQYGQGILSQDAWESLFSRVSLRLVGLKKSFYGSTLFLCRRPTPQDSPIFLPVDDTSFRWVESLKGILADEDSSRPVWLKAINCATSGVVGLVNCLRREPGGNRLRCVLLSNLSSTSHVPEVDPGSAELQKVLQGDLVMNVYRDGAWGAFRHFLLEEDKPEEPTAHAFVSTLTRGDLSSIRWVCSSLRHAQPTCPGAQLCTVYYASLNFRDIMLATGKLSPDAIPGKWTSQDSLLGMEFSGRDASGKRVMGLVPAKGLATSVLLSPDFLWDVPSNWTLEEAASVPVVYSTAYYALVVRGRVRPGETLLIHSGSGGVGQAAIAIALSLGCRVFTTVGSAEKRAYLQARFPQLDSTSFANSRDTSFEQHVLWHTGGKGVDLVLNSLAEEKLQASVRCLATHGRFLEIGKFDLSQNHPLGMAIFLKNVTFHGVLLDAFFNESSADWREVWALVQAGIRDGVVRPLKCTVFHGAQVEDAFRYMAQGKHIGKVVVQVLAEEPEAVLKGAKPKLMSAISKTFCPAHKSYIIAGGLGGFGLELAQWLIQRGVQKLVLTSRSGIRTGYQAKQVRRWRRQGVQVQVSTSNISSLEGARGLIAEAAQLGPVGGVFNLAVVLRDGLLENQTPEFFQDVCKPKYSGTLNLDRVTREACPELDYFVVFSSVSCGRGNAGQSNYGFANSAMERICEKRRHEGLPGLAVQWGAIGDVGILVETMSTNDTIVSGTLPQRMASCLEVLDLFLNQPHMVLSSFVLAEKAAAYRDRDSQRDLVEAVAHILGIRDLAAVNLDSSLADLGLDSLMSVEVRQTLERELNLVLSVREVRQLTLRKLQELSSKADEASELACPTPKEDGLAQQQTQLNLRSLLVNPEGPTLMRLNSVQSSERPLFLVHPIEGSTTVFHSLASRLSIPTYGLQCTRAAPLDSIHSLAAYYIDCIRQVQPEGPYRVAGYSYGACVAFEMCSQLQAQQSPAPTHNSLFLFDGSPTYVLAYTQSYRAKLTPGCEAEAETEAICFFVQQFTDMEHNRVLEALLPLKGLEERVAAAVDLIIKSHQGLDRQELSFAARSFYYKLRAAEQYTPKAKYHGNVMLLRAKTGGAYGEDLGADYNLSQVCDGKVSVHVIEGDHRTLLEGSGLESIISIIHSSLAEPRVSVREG

O=C1c2ccccc2C(=O)N1SC(Cl)(Cl)Cl
not listed: [15] | [16] | [17] | [18]
inactive: all other assays above

N#CN
not listed: [1] | [2] | [3] | [4] | [9] | [17] | [18]
inactive: all other assays above

CCOCN(C(=O)CCl)c1c(C)cccc1CC
active: [6] 90.8 µM | [15] 80 µM | [10] 78.7 µM | [11] 50 µM
inactive: [5] | [7] | [8] | [12] | [16] | [13] | [14]

CN1CSC(=S)N(C)C1
inactive: [5] | [6] | [7] | [8] | [10] | [12] | [13] | [14]
active: [11] 28.4 µM

O=C(O)CCCOc1ccc(Cl)cc1Cl
inactive: [5] | [6] | [7] | [8] | [10] | [12] | [16] | [13] | [14]
active: [11] 50.8 µM

CC1(c2ccc(Oc3ccccc3)cc2)OC(=O)N(Nc2ccccc2)C1=O (stereo not drawn)
active: [5] 1.02 µM | [6] 42.4 µM | [8] 9.7 µM | [10] 24.4 µM | [11] 14.1 µM | [13] 13 µM | [14] 4.78 µM
inactive: [12]

O=C(O)C(F)(F)C(F)(F)C(F)(F)C(F)(F)C(F)(F)C(F)(F)C(F)(F)F
inactive: [5] | [6] | [7] | [8] | [10] | [11] | [12] | [13] | [14]

CC(C)(C)C(O)C(Oc1ccc(Cl)cc1)n1cncn1 (stereo not drawn)
active: [6] 32.7 µM and 50 µM and 27.9 µM | [11] 23.1 µM and 18.4 µM and 22 µM
inactive: [1] | [4] | [5] | [7] | [8] | [10] | [12] | [13] | [14]

CC(C)OC(=O)Nc1cccc(Cl)c1
active: [3] 15.6 µM | [11] 50 µM | [13] 50 µM
not listed: [7] | [9] | [15] | [16] | [17] | [18]
inactive: all other assays above

CC[C@H](C)[C@H]1O[C@]2(C=C[C@@H]1C)C[C@@H]1C[C@@H](C/C=C(\C)[C@@H](O[C@H]3C[C@H](OC)[C@@H](O[C@H]4C[C@H](OC)[C@@H](O)[C@H](C)O4)[C@H](C)O3)[C@@H](C)/C=C/C=C3\CO[C@@H]4[C@H](O)C(C)=C[C@@H](C(=O)O1)[C@]34O)O2 (tested in a mixture with another compound)
inactive: [1] | [17] | [18] | [4] | [13] | [14]
active: [6] 11.4 µM | [8] 7.59 µM | [15] 10.5 µM | [10] 14 µM | [11] 0.361 µM | [12] 30.2 µM

ClC1C(Cl)C(Cl)C(Cl)C(Cl)C1Cl (stereo not drawn)
active: [1] 50 µM | [11] 27.3 µM and 19.9 µM
inactive: [5] | [6] | [7] | [8] | [9] | [10] | [12] | [13] | [14]

O=S1OCC2C(CO1)C1(Cl)C(Cl)=C(Cl)C2(Cl)C1(Cl)Cl (stereo not drawn)
active: [8] 79.1 µM | [15] 52.3 µM | [10] 83.4 µM | [11] 50 µM
inactive: [5] | [6] | [12] | [13] | [14]

O=S(=O)(O)C(F)(F)C(F)(F)C(F)(F)C(F)(F)C(F)(F)C(F)(F)C(F)(F)C(F)(F)F
active: [6] 81.5 µM and 71.8 µM and 73.8 µM | [9] 18.5 µM and 22.3 µM and 12.3 µM | [11] 22.6 µM | [12] 13.2 µM
inactive: [5] | [7] | [8] | [9] | [11] | [12] | [13] | [14]

COP(=S)(OC)Oc1ccc([N+](=O)[O-])cc1
active: [4] 9.85 µM | [11] 44.2 µM
not listed: [15] | [16] | [17] | [18]
inactive: all other assays above
